The whole screen tested about 330,000 compounds, of which about 7,700 (2.3%) were called active. Roughly 26% stayed inconclusive and do not appear here. The call rests on the fitted dose curve; in most records, active means well fitted inhibition curve with a large enough effect; inconclusive means small, poorly fitted or top-dose-only effect, or effect the other way; inactive means flat fitted curve, though single readings scatter. What follows is part of a selection rich in actives, with near analogues and random picks from the rest. A call without a number means that no potency is given here.
Potency means the concentration at half of the fitted maximal effect.

The experiment in a line: qHTS screen for small molecules that inhibit ELG1-dependent DNA repair in human embryonic kidney (HEK293T) cells expressing luciferase-tagged ELG1. Further: nearly all actives have a fitted effect of over 55% in size. The conditions noted are these: HEK293T ELG1-luciferase reporter, luminescence, 16 h, DNA damage induced by 5-fluorouridine; series mostly up to 46.1 µM. An outline of the steps: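 5-Fluorouridine DNA damage + compound/DMSO, 2,000 cells/well, 16 h, 37 °C/5% CO2. ONE-Glo, 30 min RT, luminescence. Readout = decrease in reporter signal.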
In general terms: Quantitative high-throughput screening tests each substance at several concentrations.
Regarding `O=S1(=O)CCC(NC(=S)SCc2ccccc2Br)C1` (configuration not stated), the Potency entry was “inactive”.

For the molecule `CCCCCCSc1ccc(-c2nc3ccc(Cl)cn3c2NCc2ccccc2)cc1`, the Potency entry was “inactive”.

Consider `Cc1cc(C)cc(OCC(=O)Nc2ccc(N3CCOCC3)cc2N2CCOCC2)c1`, for which the Potency was 16.4 µM (active).

`COc1ccc(Cl)cc1NC(=O)COC(=O)c1ccc(Br)o1`: the Potency entry is “inactive”.

For `COc1cccc(C(=O)Nc2nnc(S(=O)(=O)N3CCOCC3)s2)c1`, the Potency entry was “inactive”.

As for `COc1cc(OC)cc(-c2sc3ccc(OC)cc3c2-c2ccc3cc[nH]c3c2)c1`, the Potency entry was “inactive”.

Turning to `COc1ccc2oc(=O)cc(CN3CCOCC3)c2c1`, the Potency result is “inactive”.

As to `O=C(CSc1ncnc2sccc12)NC1CCS(=O)(=O)C1` (configuration not stated), the Potency result is “inactive”.

With `O=C1CC2(CC(c3ccc(Cl)cc3)=NO2)C(=O)N1c1ccccc1` (configuration not stated), the Potency result is “inactive”.

On to `CN(C)/N=C/c1cc(Cl)cc([N+](=O)[O-])c1O`, for which the Potency entry is “inactive”.

`COc1ccc(C(C(=O)NCC2CCCO2)N(C(=O)Cn2nnc3ccccc32)c2ccc(NC(C)=O)cc2)cc1OC` (configuration not stated): the Potency result was “inactive”.

Consider `COc1ccc(CCC(=O)N2CCN(S(=O)(=O)c3ccc(OC)cc3)CC2)cc1`, for which the Potency result was “inactive”.

Take `Nc1c(Cl)cc(-c2csc(N3CCCC3c3nc4cc(Cl)c(Cl)cc4n3CCOCCO)n2)cc1Cl` (configuration not stated): the Potency entry was “inactive”.

With `COc1ccc(NC(=O)c2cccc(NC(=O)c3ccco3)c2)c(OC)c1`, the Potency is 18.4 µM (active).

As for `Cc1ccc2c(CN3CCN(S(=O)(=O)c4ccccc4C(F)(F)F)CC3)cc(=O)oc2c1`, the Potency is 17.8 µM (active).

As for `N#Cc1c(NC(=O)CSc2nc3ccccc3c(=O)n2Cc2ccco2)sc2c1CCCC2`, the Potency entry is “inactive”.

As for `COc1ccc(-n2c(C)cc(C(=O)CSc3nnc(-c4cccs4)o3)c2C)cc1`, the Potency is 6.51 µM (active).

With `COc1ccc(-c2oc(/N=C/N3CCCC3)c(C#N)c2-c2ccc(OC)cc2)cc1`, the Potency entry is “inactive”.

For `COc1ccc(C(=O)NC2CCN(C(=S)NCCc3ccccc3)CC2)cc1`, the Potency entry is “inactive”.

With `Cc1ccc(Nc2ccc(C(N)=O)cc2[N+](=O)[O-])cc1`, the Potency result is “inactive”.

For `CC1(c2ccccc2)NC(=O)N(CC(=O)N2CC(=O)Nc3ccccc32)C1=O` (configuration not stated), the Potency entry is “inactive”.

As to `COc1cc(C(=O)NCc2ccncc2)cc(Br)c1OCc1ccccc1`, the Potency is 14.6 µM (active).

`COc1ccc(OC)c(C(=O)CSc2nnc(-c3cccs3)o2)c1`: the Potency entry was “inactive”.

With `CCOC(=O)C1=CN(Cc2ccc(Br)cc2)S(=O)(=O)N(C)C1C` (configuration not stated), the Potency result was “inactive”.

Turning to `CCn1nc(C(=O)Nc2ccc(N3CCOCC3)cc2)c2ccccc2c1=O`, the Potency result was “inactive”.

Turning to `Cc1cccc(-c2oc3ccc(-c4ccc5c(c4)OCO5)cc3c2C#Cc2cncn2C)c1`, the Potency entry is “inactive”.

For the molecule `O=C(COC(=O)c1ccccc1Cl)NC1CCCCCCC1`, the Potency entry is “inactive”.

In the case of `Cc1nn(Cc2ccccc2)c(C)c1CNC(=O)c1ccc(F)c(S(=O)(=O)N2CCOCC2)c1`, the Potency result was “inactive”.

As to `Cc1ccc(S(=O)(=O)N2CCOCC2)cc1NC(=O)CSc1nnc(N)s1`, the Potency entry is “inactive”.

`COc1ccc(N(Cc2ccc(N(C)C)cc2)C(=O)c2ccc(S(C)(=O)=O)cc2)cc1`: the Potency entry is “inactive”.

Regarding `CCOC(=O)C1=C(C)Nc2nc3ccccc3n2C1c1cccs1` (configuration not stated), the Potency result is “inactive”.

With `COc1cc(NC(=O)C2=CC(c3ccco3)=NS(=O)(=O)N2C)cc(OC)c1OC`, the Potency entry is “inactive”.

For `O=C(COC(=O)c1ccccn1)NNC(=O)c1ccc(Br)cc1`, the Potency result is “inactive”.

In the case of `COc1ccc(C(=O)Nc2nc(-c3ccc(S(=O)(=O)N4CCOCC4)cc3)cs2)cc1`, the Potency is 11.6 µM (active).

For `CCN(C(=O)COC(=O)/C=C/c1nc2ccccc2s1)C1CCS(=O)(=O)C1` (configuration not stated), the Potency is 9.2 µM (active).

For `O=C(c1cn(-c2ccccc2)nc1-c1cc2ccccc2oc1=O)N1CCOCC1`, the Potency is 7.3 µM (active).

As for `Cc1cccc(/C=N/NC(=O)CNc2cccc3ccccc23)n1`, the Potency result was “inactive”.

As for `COc1ccc(C(=O)N2CCc3cc(OC)c(OC)cc3C2c2cccc([N+](=O)[O-])c2)cc1` (configuration not stated), the Potency entry was “inactive”.

For the molecule `COC(=O)c1cc(NC(=O)c2cc(C(C)(C)C)nn2Cc2cccc(C)c2)ccc1N1CCOCC1`, the Potency was 16.4 µM (active).

Consider `COc1ccc(NC(=S)NC2CCS(=O)(=O)C2)cc1` (configuration not stated), for which the Potency entry was “inactive”.

For `CCn1ccnc1CN(C)C(=O)c1cc(COc2ccc(-n3cncn3)cc2)on1`, the Potency entry is “inactive”.

For `COc1ccccc1N1CCN(S(=O)(=O)c2ccc3c(c2)NC(=O)CS3)CC1`, the Potency result is “inactive”.

Regarding `CC1CCC(NS(=O)(=O)c2ccc3c(c2)CC(=O)N3)CC1` (configuration not stated), the Potency entry was “inactive”.

As to `O=C(Nc1ccc(Cl)cc1)OCc1cc(-c2ccccc2)on1`, the Potency entry was “inactive”.

As to `Cc1ccc(NC(=O)C2CC2)cc1S(=O)(=O)N1CCOCC1`, the Potency result was “inactive”.

For `OC(COc1ccc(F)cc1Cl)CN1CCc2ccccc2C1` (configuration not stated), the Potency entry was “inactive”.

Consider `CC(C)[C@H](NC(=O)N1c2ccccc2NC(=O)[C@@H]1C(C)C)C(=O)N[C@H](C(=O)O)c1ccccc1`, for which the Potency result was “inactive”.

With `COc1ccc(NC(=O)c2sc(N)nc2-c2ccccc2)cc1`, the Potency result is “inactive”.

For the molecule `Cc1cc(Br)ccc1NC(=O)c1sc2ncn(CC(=O)N3CCN(c4ccccn4)CC3)c(=O)c2c1C`, the Potency entry is “inactive”.

Consider `COc1cc(OC)cc(-c2c(C#Cc3ccsc3)c3cc(-c4ccc(OC)cc4F)ccc3n2C)c1`, for which the Potency entry is “inactive”.

For `CN1CCN(S(=O)(=O)c2ccc(Nc3ccc(F)cc3)nc2)CC1`, the Potency result was “inactive”.

As for `O=C(c1cc(C(=O)N2CCN(c3ccc(F)cc3)CC2)cc([N+](=O)[O-])c1)N1CCN(c2ccc(F)cc2)CC1`, the Potency was 11.2 µM (active).

In the case of `COc1ccc(C2=NS(=O)(=O)N(C)C(C(=O)N(C)Cc3ccccc3)=C2)cc1`, the Potency result is “inactive”.

Turning to `CC1C(=O)C(C)C(c2ccc(O)cc2)NC1c1ccc(O)cc1` (configuration not stated), the Potency entry was “inactive”.

In the case of `C/C(=N\NC(=O)CNc1cccc2ccccc12)c1ccc(Br)s1`, the Potency result was “inactive”.

For the molecule `Cc1c(NC(=O)CSc2nnc(-c3cccnc3)n2N)c(=O)n(-c2ccccc2)n1C`, the Potency entry is “inactive”.

As for `Cn1c(=O)c2c(SCC(=O)NCC3CCCO3)nc(CC(C)(C)C)nc2n(C)c1=O` (configuration not stated), the Potency result was “inactive”.

For the molecule `O=S(=O)(c1ccc(NC(=S)NN=C(C2CC2)C2CC2)cc1)N1CCOCC1`, the Potency result is “inactive”.

With `CCS(=O)(=O)N1CCC(N2CCN(c3ccccc3)CC2)CC1`, the Potency entry was “inactive”.

Take `CCn1c(SCC(=O)Nc2ccc(C)cc2)nc2nc3c(cc2c1=O)CCCC3`: the Potency was 18.4 µM (active).

`CN1/C(=C\C(=O)c2oc3ccccc3c2N)C(C)(C)c2ccccc21`: the Potency is 13 µM (active).

In the case of `COc1ccccc1C(=O)Nc1ccc(OCc2nnc3c4ccccc4c(C)nn23)cc1`, the Potency was 20.6 µM (active).

Regarding `CC(NC(=O)c1ccccc1F)c1cccc2ccccc12` (configuration not stated), the Potency entry was “inactive”.

Turning to `CCc1nn(CCCC(=O)Nc2ccc(C)cc2C)c(=O)c2cc3occc3n12`, the Potency entry is “inactive”.

On to `Cc1cccc2cc(CN(Cc3cccs3)C(=S)NCc3ccco3)c(=O)[nH]c12`, for which the Potency is 20.6 µM (active).

With `COc1ccc(C(=O)OCC(=O)c2cc(C)n(CC3CCCO3)c2C)cc1[N+](=O)[O-]` (configuration not stated), the Potency entry was “inactive”.

Consider `Cc1cccc(C)c1NC(=O)COC(=O)c1c(C)nn(-c2ccccc2)c1C`, for which the Potency entry was “inactive”.

In the case of `Cc1ccc(Oc2ccc(N)cc2)cc1`, the Potency entry is “inactive”.

With `O=C(CNC(=O)c1cccs1)N/N=C/c1cccc(Br)c1`, the Potency entry is “inactive”.

Turning to `O=C(Nc1cc(-c2nc3ncccc3o2)ccc1Cl)c1ccco1`, the Potency entry is “inactive”.

`Brc1ccc(CN2CC[C@H]3C=CCc4cccc(c43)C2)cc1`: the Potency result was “inactive”.

Turning to `COc1ccc(S(=O)(=O)N2CCCCC2)cc1NC(=O)C1CC(=O)N(c2ccc3c(c2)OCCO3)C1` (configuration not stated), the Potency result is “inactive”.

Consider `COc1ccccc1NC(=O)CSc1nnc(CNC(=O)c2ccccc2F)o1`, for which the Potency result is “inactive”.

Turning to `O=C(c1ccccc1)N1CCN(C(=O)c2cc3nc(-c4ccccc4)cc(C(F)(F)F)n3n2)CC1`, the Potency was 7.3 µM (active).

As to `C=CCn1c(SCc2cc(C(=O)OC)c(C)o2)nnc1-c1ccncc1`, the Potency result is “inactive”.

`CN(c1ccccc1)S(=O)(=O)c1ccc(Cl)c(C(=O)NCCc2c[nH]c3ccccc23)c1`: the Potency was 18.4 µM (active).

On to `Nc1ncnc2c1ncn2[C@@H]1O[C@H](CNCc2cccn2-c2nccs2)[C@@H](O)[C@H]1O`, for which the Potency result was “inactive”.

Consider `COC(=O)c1ccc(CSc2ccc(S(=O)(=O)N3CCCCC3)cn2)cc1`, for which the Potency entry is “inactive”.

For the molecule `NC(=O)COC(=O)/C=C/c1ccc2ccccc2n1`, the Potency entry is “inactive”.

With `O=c1ccc2cc(S(=O)(=O)Nc3ccccc3F)ccc2o1`, the Potency entry is “inactive”.

Regarding `COc1ccc(OC)c(CNC(=O)Cn2nc(C)c3c(C)n(-c4ccc(C)cc4)nc3c2=O)c1`, the Potency is 8.2 µM (active).

Turning to `Cc1ccc(-c2cc(C(=O)Nc3nn[nH]n3)c3ccccc3n2)c(C)c1`, the Potency result was “inactive”.

Take `O=C(c1cc2ccccc2o1)N1CCN(S(=O)(=O)c2ccc(Cl)s2)CC1`: the Potency was 16.4 µM (active).

Turning to `CCOC(=O)CC1(NC(=O)c2cc(COc3cncc(Cl)c3)on2)CCCCC1`, the Potency result was “inactive”.

On to `O=C(CN1CCN(c2ccccn2)CC1)Nc1ccc(Br)cc1`, for which the Potency entry is “inactive”.

Take `CCCOC(=O)c1[nH]c2c(c1C)C(=O)CC(c1cc(OC)c(OC)c(OC)c1)C2` (configuration not stated): the Potency was 5.17 µM (active).

With `COc1ccc(NC(=O)Cn2ncn3c(cc4ccccc43)c2=O)c(OC)c1OC`, the Potency entry was “inactive”.

As to `CCOC(=O)CSc1nc2ccc(C)cc2n2cnnc12`, the Potency entry is “inactive”.

Consider `CCOc1ccc(NC(=O)CN(C)C(=O)c2cccc(S(=O)(=O)N3CCCC3)c2)cc1OCC`, for which the Potency entry was “inactive”.

As to `COc1ccc(CNC(=O)COC(=O)C(CCSC)N2C(=O)c3ccccc3C2=O)cc1` (configuration not stated), the Potency entry was “inactive”.

As to `CCOc1ccc(NS(=O)(=O)c2ccc(C(=O)NC3CCN(Cc4ccccc4)CC3)cc2)cc1`, the Potency entry was “inactive”.

As for `COc1ccccc1C(=O)Nc1ccc(NC(=O)c2ccco2)c(C)c1`, the Potency result was “inactive”.

Take `C=CCC[C@@H](Cc1ccc(F)cc1)C(=O)OC[C@@H](C)NC(=O)[C@H](CC=C)CC(=O)N(CCO)Cc1ccccc1`: the Potency result was “inactive”.

On to `COc1ccc(C(=O)COC(=O)CN2C(=O)C3CC=CCC3C2=O)c(OC)c1` (configuration not stated), for which the Potency result is “inactive”.

For the molecule `O=C(NCCS(=O)(=O)N1CCN(c2ccccc2F)CC1)c1ccc(Br)o1`, the Potency entry was “inactive”.

Turning to `C=CCn1c(SCn2nnc3ccccc3c2=O)nnc1-c1ccc(Cl)cc1`, the Potency result is “inactive”.

For `O=S(=O)(c1ccc(F)cc1)N1CCN=C1SCc1cccc(F)c1`, the Potency result was “inactive”.

Source of the values: PubChem BioAssay AID504467 (National Center for Advancing Translational Sciences (NCATS), 2011).
